The whole screen tested about 5,500 compounds, of which about 2,000 (36%) were called active. About 18% were inconclusive and are not listed. Cut-off read from the data, not from the text of the source: active = normalized growth mostly below about 0.91 (no sharp cut-off); inconclusive = no clear call, values can overlap the other calls; inactive = mostly above about 0.92. The list shows a part of the results.
Assay: chemical genetic growth profiling, strain panel (AID 1159580);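 note: tested at 20 µM; growth read once vehicle control cultures reached saturation at 30 °C; 1 = growth at the plate median or of vehicle wells; lower values mean less growth of the strain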
Conditions: growth OD

Measured: normalized growth

O=C(O)CCCCC1CCSS1 (configuration not stated)
active: S. cerevisiae deletion strains, locus YLR262C, strain YPT6 (second series), stronger effect = lower value 0.839
inactive: S. cerevisiae deletion strains, locus YJR075W, strain HOC1, stronger effect = lower value 1 | S. cerevisiae deletion strains, locus YKL009W, strain mrt4, stronger effect = lower value 0.978 | S. cerevisiae deletion strains, locus YKL068W, stronger effect = lower value 1.01 | S. cerevisiae deletion strains, locus YKL085W, strain MDH1 (second series), stronger effect = lower value 0.996 | S. cerevisiae deletion strains, locus YKL085W, strain MDH1, stronger effect = lower value 0.996 | S. cerevisiae deletion strains, locus YKL160W, strain elf1, stronger effect = lower value 0.988 | S. cerevisiae deletion strains, locus YKL190W, strain CNB1, stronger effect = lower value 0.989 | S. cerevisiae deletion strains, locus YKR001C, strain vps1, stronger effect = lower value 0.954 | S. cerevisiae deletion strains, locus YKR026C, strain gcn3, stronger effect = lower value 0.965 | S. cerevisiae deletion strains, locus YKR091W, strain srl3, stronger effect = lower value 0.982 | S. cerevisiae deletion strains, locus YLL001W, strain dnm1, stronger effect = lower value 0.95 | S. cerevisiae deletion strains, locus YLL026W, stronger effect = lower value 0.946 | S. cerevisiae deletion strains, locus YLL041C, strain sdh2, stronger effect = lower value 0.976 | S. cerevisiae deletion strains, locus YLR027C, strain aat2, stronger effect = lower value 0.973 | S. cerevisiae deletion strains, locus YLR039C, strain RIC1, stronger effect = lower value 0.943 | S. cerevisiae deletion strains, locus YLR058C, strain SHM2, stronger effect = lower value 0.968 | S. cerevisiae deletion strains, locus YLR102C, strain apc9, stronger effect = lower value 0.984 | S. cerevisiae deletion strains, locus YLR113W, strain HOG1, stronger effect = lower value 0.961 | S. cerevisiae deletion strains, locus YLR221C, strain rsa3, stronger effect = lower value 0.963 | S. cerevisiae deletion strains, locus YLR258W, strain gsy2, stronger effect = lower value 0.933 | S. cerevisiae deletion strains, locus YLR262C, strain YPT6, stronger effect = lower value 0.969 | S. cerevisiae deletion strains, locus YLR268W, strain sec22, stronger effect = lower value 1.06 | S. cerevisiae deletion strains, locus YLR320W, strain mms22, stronger effect = lower value 0.98 | S. cerevisiae deletion strains, locus YLR330W, strain CHS5, stronger effect = lower value 0.966 | S. cerevisiae deletion strains, locus YLR342W, strain FKS1 (second series), stronger effect = lower value 0.945 | S. cerevisiae deletion strains, locus YLR342W, strain FKS1, stronger effect = lower value 0.979 | S. cerevisiae deletion strains, locus YLR357W, strain rsc2, stronger effect = lower value 0.901 | S. cerevisiae deletion strains, locus YLR370C, strain arc18, stronger effect = lower value 0.986 | S. cerevisiae deletion strains, locus YLR371W, strain rom2, stronger effect = lower value 0.973 | S. cerevisiae deletion strains, locus YLR384C, strain iki3, stronger effect = lower value 0.977 | S. cerevisiae deletion strains, locus YLR418C, strain cdc73, stronger effect = lower value 0.979 | S. cerevisiae deletion strains, locus YML016C, strain PPZ1, stronger effect = lower value 0.982 | S. cerevisiae deletion strains, locus YML032C, strain rad52, stronger effect = lower value 0.993 | S. cerevisiae deletion strains, locus YML120C, strain ndi1, stronger effect = lower value 0.937 | S. cerevisiae deletion strains, locus YML124C, strain tub3, stronger effect = lower value 0.98 | S. cerevisiae deletion strains, locus YMR058W, strain fet3, stronger effect = lower value 0.968 | S. cerevisiae deletion strains, locus YMR078C, strain ctf18, stronger effect = lower value 0.979 | S. cerevisiae deletion strains, locus YMR125W, strain sto1, stronger effect = lower value 0.981 | S. cerevisiae deletion strains, locus YMR129W, stronger effect = lower value 0.937 | S. cerevisiae deletion strains, locus YMR205C, strain PFK2, stronger effect = lower value 0.921 | S. cerevisiae deletion strains, locus YMR223W, strain ubp8, stronger effect = lower value 0.948 | S. cerevisiae deletion strains, locus YMR231W, strain pep5, stronger effect = lower value 0.955 | S. cerevisiae deletion strains, locus YMR263W, strain SAP30, stronger effect = lower value 0.981 | S. cerevisiae deletion strains, locus YMR307W, strain GAS1, stronger effect = lower value 1.02 | S. cerevisiae deletion strains, locus YNL067W, strain RPL9B, stronger effect = lower value 1.01 | S. cerevisiae deletion strains, locus YNL071W, strain lat1, stronger effect = lower value 0.973 | S. cerevisiae deletion strains, locus YNL128W, strain TEP1, stronger effect = lower value 0.962 | S. cerevisiae deletion strains, locus YNL153C, strain GIM3, stronger effect = lower value 1 | S. cerevisiae deletion strains, locus YNL183C, strain NPR1, stronger effect = lower value 0.842 | S. cerevisiae deletion strains, locus YNL209W, strain ssb2, stronger effect = lower value 0.986 | S. cerevisiae deletion strains, locus YNL233W, strain BNI4, stronger effect = lower value 1.01 | S. cerevisiae deletion strains, locus YNL248C, strain rpa49, stronger effect = lower value 0.979 | S. cerevisiae deletion strains, locus YNL250W, strain rad50, stronger effect = lower value 0.979 | S. cerevisiae deletion strains, locus YNL271C, strain bni1, stronger effect = lower value 0.976 | S. cerevisiae deletion strains, locus YNL298W, strain CLA4, stronger effect = lower value 0.928 | S. cerevisiae deletion strains, locus YNL307C, strain MCK1, stronger effect = lower value 0.983 | S. cerevisiae deletion strains, locus YNL322C, strain KRE1 (second series), stronger effect = lower value 0.97 | S. cerevisiae deletion strains, locus YNL322C, strain KRE1, stronger effect = lower value 0.985 | S. cerevisiae deletion strains, locus YNR049C, strain mso1, stronger effect = lower value 0.97 | S. cerevisiae deletion strains, locus YNR052C, strain pop2, stronger effect = lower value 0.999 | S. cerevisiae deletion strains, locus YOL006C, strain TOP1, stronger effect = lower value 1.04 | S. cerevisiae deletion strains, locus YOL012C, strain htz1 0.885 | S. cerevisiae deletion strains, locus YOL147C, strain pex11, stronger effect = lower value 0.975 | S. cerevisiae deletion strains, locus YOR001W, strain rrp6, stronger effect = lower value 0.962 | S. cerevisiae deletion strains, locus YOR061W, strain CKA2, stronger effect = lower value 0.97 | S. cerevisiae deletion strains, locus YOR069W, strain VPS5, stronger effect = lower value 0.986 | S. cerevisiae deletion strains, locus YOR070C, strain gyp1, stronger effect = lower value 0.979 | S. cerevisiae deletion strains, locus YOR080W, strain dia2, stronger effect = lower value 0.962 | S. cerevisiae deletion strains, locus YOR083W, strain WHI5, stronger effect = lower value 0.989 | S. cerevisiae deletion strains, locus YOR106W, strain vam3, stronger effect = lower value 0.957 | S. cerevisiae deletion strains, locus YOR136W, strain idh2, stronger effect = lower value 0.969 | S. cerevisiae deletion strains, locus YOR144C, strain elg1, stronger effect = lower value 0.973 | S. cerevisiae deletion strains, locus YOR184W, strain ser1, stronger effect = lower value 0.973 | S. cerevisiae deletion strains, locus YOR231W, strain MKK1, stronger effect = lower value 0.892 | S. cerevisiae deletion strains, locus YOR265W, strain rbl2, stronger effect = lower value 0.973 | S. cerevisiae deletion strains, locus YOR270C, strain vph1, stronger effect = lower value 1.02 | S. cerevisiae deletion strains, locus YOR290C, strain snf2, stronger effect = lower value 0.91 | S. cerevisiae deletion strains, locus YOR316C, strain cot1, stronger effect = lower value 0.986 | S. cerevisiae deletion strains, locus YPL051W, strain arl3, stronger effect = lower value 0.981 | S. cerevisiae deletion strains, locus YPL055C, strain LGE1, stronger effect = lower value 1 | S. cerevisiae deletion strains, locus YPL078C, strain atp4, stronger effect = lower value 0.99 | S. cerevisiae deletion strains, locus YPL106C, strain sse1, stronger effect = lower value 0.965 | S. cerevisiae deletion strains, locus YPL240C, strain hsp82, stronger effect = lower value 0.97 | S. cerevisiae deletion strains, locus YPL241C, strain CIN2, stronger effect = lower value 0.98 | S. cerevisiae deletion strains, locus YPL256C, strain CLN2, stronger effect = lower value 0.94 | S. cerevisiae deletion strains, locus YPR119W, strain clb2, stronger effect = lower value 0.977 | S. cerevisiae deletion strains, locus YPR141C, strain kar3, stronger effect = lower value 0.985 | S. cerevisiae deletion strains, locus YPR163C, strain tif3, stronger effect = lower value 0.989 | S. cerevisiae deletion strains, locus YPR167C, strain met16, stronger effect = lower value 0.988 | S. cerevisiae deletion strains, strain wtn01, stronger effect = lower value 1 | S. cerevisiae strains, strain wild type, stronger effect = lower value 0.978

Reference: PubChem BioAssay AID1159580 (chemical genetic matrix, 2015)
